Jurkat NFkB inh = inhibitors of induced NF-kB luciferase reporter, primary screen, TCR NF-kB activation inhibitor project, cell-based, luminescence, uHTS; AID 435003, 2010; 330,000 compounds, 0.53% hits; inhibition, % at 4 µM; Jurkat, PMA/ionomycin-induced NF-kB luciferase reporter; in the data active means inhibition above about 50%
CSC inhib = cancer stem cell viability inhibitors, primary screen, luminescence | cancer stem cell-like cells viability | inhibition, % at 7.5 µM | 300,000 compounds, 1.1% hits | AID 2717, 2010; in the data active means inhibition above about 75%; tested in HMLE shEcad cells
Mdm2 MdmX PPI = inhibitors of human Mdm2-MdmX association, primary screen, cell-based, luminescence, split luciferase, SaOS-2, uHTS. 330,000 compounds, 3% hits. inhibition, % at 8 µM. Protein Mdm4 (Homo sapiens) + E3 ubiquitin-protein ligase Mdm2 (Homo sapiens), …. SaOS-2 split-luciferase Mdm2/MdmX complementation;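 active means inhibition of at least 50% at 8 µM in the primary screen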
Gli-Sufu antag = Gli-Sufu pathway antagonists, primary screen, luciferase luminescence, Sufu-KO-LIGHT cells, uHTS; AID 588413, 2011; Sufu-KO-LIGHT fibroblasts, Gli luciferase reporter luminescence; inhibition, % at 5 µM; 340,000 compounds, 0.74% hits;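 active means inhibition above about 55%, limit read from the data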;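 further: 0% = DMSO-treated cells and 100% = wells with medium but no cells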
Beta apoptosis = inhibitors of cytokine-induced beta cell apoptosis, primary screen, luminescence; AID 435005, 2010; INS-1E cytokine-induced death, ATP luminescence, 48 h; percent of positive-control rescue, neutral wells zero; 300,000 compounds, 0.8% hits; protection from apoptosis, % (concentration not given with the values);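 active means Every replicate reaches about 75%, or at least half do and their mean reaches it too, limit read from the data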;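 further: 0% = cytokine-treated negative control wells and 100% = positive control rescue; higher means more ATP so stronger rescue from cytokine killing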
697 NFkB inh = inhibitors of PMA/ionomycin-induced NF-kB reporter, 697 cells, primary screen, B-cell NF-kB inhibitor project, cell-based, luminescence, uHTS. 697 B-cell NF-kB luciferase reporter, 16 h. AID 435022, 2010. 330,000 compounds, 0.33% hits. inhibition, % at 4 µM; in the data active means inhibition above about 35%
Jurkat NFkB conf = PMA/ionomycin-induced NF-kB reporter inhibitors, Jurkat retest, confirmation, T-cell NF-kB inhibitor project, cell-based, luminescence, single concentration; shares compounds with Jurkat NFkB inh; 2,700 compounds, 27% hits; Jurkat NF-kB luciferase, 16 h; inhibition, % at 4 µM;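 active means inhibition reaching about 45% at 4 µM in either replicate, limit read from the data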;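 further: plate controls were PMA/ionomycin stimulated DMSO wells for no effect and unstimulated DMSO wells for full effect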
697 NFkB conf = PMA/ionomycin-induced NF-kB reporter inhibitors, 697 retest, confirmation, B-cell NF-kB inhibitor project, cell-based, luminescence, single concentration; shares compounds with 697 NFkB inh; 697 B-cell NF-kB luciferase, 16 h; inhibition, % at 4 µM; 2,000 compounds, 35% hits; in the data active means inhibition mostly above about 28%, no sharp cut-off; inactive means mostly below about 22%
Mdm2 MdmX conf = Mdm2-MdmX complex disruptors, retested hits, confirmation, luminescence, single concentration; inhibition, % at 8 µM; AID 489028, 2010; shares compounds with Mdm2 MdmX PPI; Mdm2-MdmX binding, luminescent assay; 10,000 compounds, 55% hits; in the data active means inhibition above about 40%
Full FLuc ctr = full-length luciferase signal inhibition, confirmation, counter-screen for Mdm2/MdmX interaction inhibitor project, cell-based, single concentration, SaOS-2 | inhibition, % at 8 µM | SaOS-2 full-length luciferase counterscreen, luminescence | AID 504607, 2011 | shares compounds with Mdm2 MdmX PPI | 6,200 compounds, 77% hits;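 active means mean inhibition at 8 µM reaching about 37%, which flags the compound as non-specific, limit read from the data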;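 further: p53-null SaOS-2 cells with luciferase driven by a doxycycline-inducible promoter; compound on cells about two nights before reading with doxycycline added after day one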
An asterisk follows results filed as active; . = no result given. In the library only some 4.5% were active in any assay of this set; here they are far more common.

SMILES	Jurkat NFkB inh	CSC inhib	Mdm2 MdmX PPI	Gli-Sufu antag	Beta apoptosis	697 NFkB inh	Jurkat NFkB conf	Mdm2 MdmX conf	Full FLuc ctr	others
CC1(C)NC(=O)N(CC(=O)N2CCN(S(=O)(=O)c3ccccc3C(F)(F)F)CC2)C1=O	3	.	-21	0	-2	3	.	.	.
COc1cccc2sc(Nc3nc(-c4ccncc4)cs3)nc12	60*	49	61*	-5	34	-28	35	46*	51*
Cn1ncc2c(O/N=C(\N)c3ccc(C(C)(C)C)cc3)ncnc21	101*	108*	99*	15	110*	-192	-18	100*	52*
CCOc1ccc(Br)cc1/C(C)=N\NC1=NCCN1	70*	39	70*	5	28	-28	26	55*	56*
Cn1c2ccccc2c2c(C(=O)N3CCN(c4ccccc4)CC3)cn(C3CCCC3)c(=O)c21	-21	56	9	15	7	-34	.	.	.
CN(C)C(=S)NC(=S)Nc1ccc2ccccc2c1	.	.	.	-68	.	.	.	.	.
COc1cccc2sc(Nc3nnc(-c4ccccc4Cl)o3)nc12	58*	71	65*	3	.	-30	45	65*	54*
COc1ccc(CC(NC(C)=O)C(=O)NC2CCN(C(=O)C3CCCCC3)CC2)cc1OC (centres undefined)	-2	-2	11	21	-8	24	.	.	.
CCOC(=O)Cn1nc(NC(=O)c2ccc(C(=O)OC)cc2)cc1C	-12	-15	0	25	0	-36	.	.	.
O=C(NC1CCCCC1)C1CCC(CNS(=O)(=O)c2cccc3nsnc23)CC1 (centres undefined)	-9	1	25	2	3	11	.	.	.
CC1=NN(C(N)=S)C(=O)C1N=Nc1ccc(Br)cc1 (centres undefined)	-93	.	-78	-49	.	-314	.	.	.	697 NFkB conf=-7
COc1ccc(C(=O)NC2CCCc3ccccc32)cc1[N+](=O)[O-] (centres undefined)	54*	47	67*	1	.	-27	23	58*	53*
Cc1ccsc1C(=O)N1CC(=O)Nc2ccccc21	-8	1	18	-6	1	-5	.	.	.
CCNC(=S)N/N=C/c1c(Cl)cccc1Cl	-21	-9	19	0	-5	-4	.	.	.
CN1/C(=C/C(=O)c2nc(S(C)(=O)=O)ncc2Cl)C(C)(C)c2ccccc21	57*	111*	100*	20	61	9	26	100*	52*
Cc1cccc(C)c1NS(=O)(=O)c1ccc(-c2cnc(C3CC3)o2)cc1	59*	.	82*	57*	.	-248	64*	53*	93*
COc1ccc(/C=N/NC(=O)c2[nH]c3ccc(Br)cc3c2-c2ccccc2)cc1	84*	55	74*	39	69	-154	61*	60*	108*
Cc1cc(-c2ccc(S(=O)(=O)N(C)c3ccc(C)c(C)c3)s2)on1	57*	71	56*	26	15	-56	40	54*	47*
CCOc1cc(CNCc2cccnc2)ccc1OCC(=O)NC(C)(C)C	5	-16	-8	-9	1	-5	.	.	.

Screening data as filed in PubChem.
